Screening data deposited in PubChem by National Center for Advancing Translational Sciences (NCATS).
A selection: hits, their analogues and other compounds. The true share with any hit is near 21%.
IL1B secr inh = qHTS for Inhibitors of Inflammasome Signaling: IL-1-beta AlphaLISA Primary Screen | THP-1 LPS/ATP IL-1B secretion, AlphaLISA, 16 h; stronger effect = lower value | activity change, % at 57.5 µM | 360,000 compounds, 4.7% hits | AID 743279, 2014; in the data active = activity change below about -50%; inconclusive = mostly about -30% to -49%
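Secreted IL-1B measured by AlphaLISA bead assay after 16 h compound exposure of THP-1 cells; compounds (final up to 57.5 uM) added 1 h before LPS (250 ng/mL) and ATP (1.25 mM) stimulation; lower signal means less secretion.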
DRD3 antagonist = qHTS of D3 Dopamine Receptor Antagonist: qHTS; AID 652054, 2013; max response, negative = inhibition, %; D3R cells, DiscoveRx beta-arrestin luminescence, antagonist mode; stronger effect = lower value; 360,000 compounds, 2.5% hits; in the data active = max response below about -50%; inconclusive = no clear call, values can overlap the other calls
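Cells plated overnight at 1500 cells/well, then exposed to library compounds with dopamine controls for 90 minutes at 37 degrees C. DiscoveRx reagent added for 30–60 minutes at room temperature; luminescence read, quantitative HTS format.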
DT40 TDP1 CPT = qHTS for Inhibitors of human tyrosyl-DNA phosphodiesterase 1 (TDP1): qHTS in cells in presence of CPT; 420,000 compounds, 12% hits; Potency, µM (highest dose often 46.2 µM), most hits filed as inhibitors; chicken DT40 Tdp1-/-;hTDP1 cells + 20 nM CPT, ATP luminescence, 48 h; also: nearly all actives have a fitted effect of over 55% in size
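Chicken DT40 Tdp1-/- cells complemented with human TDP1, 400 cells/well, exposed to compounds plus 20 nM camptothecin for at least 48 h at 37 C; viability read as ATP content by CellTiter-Glo luminescence.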
TDP1 cell noCPT = qHTS for Inhibitors of human tyrosyl-DNA phosphodiesterase 1 (TDP1): qHTS in cells in absence of CPT; DT40 Tdp1-/- hTDP1 cells, no CPT, ATP luminescence, 48 h; Potency, µM (highest dose often 46.2 µM), most hits filed as inhibitors; 420,000 compounds, 15% hits; also: nearly all actives have a fitted effect of over 55% in size
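Compound effects on proliferation are scored in DT40 Tdp1-/-;hTDP1 cells in the absence of CPT. ATP levels (CellTiter-Glo luminescence) are recorded after a ≥48 hr, 37 °C incubation.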
DRD3 agonist = qHTS of D3 Dopamine Receptor Agonist: qHTS. D(3) dopamine receptor (Homo sapiens), P35462. 410,000 compounds, 0.58% hits. D3R DiscoveRx beta-arrestin cells, luminescence, 90 min. AID 652048, 2013. max activation, %; in the data active = max activation above about 30%
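Agonist mode: compounds and dopamine controls were applied to plated cells for 90 min at 37 degrees C after an overnight attachment at 1500 cells/well. Luminescent read-out followed 30 - 60 minutes at room temperature with DiscoveRx detection reagent.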
ClpP mod = qHTS Assay for Activators of ClpP | 340,000 compounds, 1.9% hits | purified B. subtilis ClpP, FRET peptide cleavage, 20 min | AID 651965, 2013 | Potency, µM (highest dose often 57.5 µM) | ATP-dependent Clp protease proteolytic subunit (Bacillus subtilis (strain 168)), P80244; active = well fitted falling curve with a large enough effect; inconclusive = small, poorly fitted or top-dose-only effect; inactive = no such curve, though single readings can be large or run the other way; also: the source files actives as falling curves though it sought activators and does not explain the sign; nearly all actives have a fitted effect of over 65% in size
Target sequence (P80244 whole entry, looked up): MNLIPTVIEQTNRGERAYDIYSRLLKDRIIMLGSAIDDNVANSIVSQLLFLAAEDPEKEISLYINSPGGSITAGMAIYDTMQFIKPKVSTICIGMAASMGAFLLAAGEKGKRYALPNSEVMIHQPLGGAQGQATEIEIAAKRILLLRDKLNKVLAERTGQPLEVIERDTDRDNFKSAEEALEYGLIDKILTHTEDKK
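ClpP 10 microg/mL final, pH 8 Tris/KCl buffer with BSA, glycerol, Tween-20; compound pinned in; FRET-FV substrate; RT 20 min; Ex320/Em430; ΔFRET vs ADEP 5.8 microM, DMSO, no enzyme.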
Each line names hits and unclear results; the compound was inactive in the other large screens. Unless noted, calls follow the shape of the dose curve; as a rule, active = well fitted inhibition curve with a large enough effect; inconclusive = small, poorly fitted or top-dose-only effect; inactive = flat fitted curve, though single readings scatter.

Cc1ccc(NC(=O)COC(=O)C2(c3ccc(Cl)cc3)CCCC2)cc1	IL1B secr inh inconclusive, DT40 TDP1 CPT 23.1µM, TDP1 cell noCPT 23.1µM
Cc1ccc(S(=O)(=O)NCCC(=O)N2CCC(C(N)=O)CC2)cc1C	none
N#Cc1cn(CC(=O)N2CCCc3ccccc32)c2ccccc12	none
Cc1ccc(C(NC(=O)C2CCN(Cc3ccc(Cl)c(Cl)c3)CC2)c2ccccn2)cc1 (configuration not stated)	DT40 TDP1 CPT inconclusive, TDP1 cell noCPT 1.3µM (no result: IL1B secr inh)
C#CCNC(=O)C1=C[C@H](c2ccc(Br)cc2)[C@@H](CCCO)[C@H](OCC)O1	DT40 TDP1 CPT inconclusive, TDP1 cell noCPT 13µM
Cn1ccc(C(=O)NC(=S)Nc2ccc([N+](=O)[O-])cc2O)n1	none
CCOc1ccc(C(=O)NCC2OCCc3ccccc32)cc1 (configuration not stated)	DRD3 antagonist inconclusive
COc1ccccc1-c1ccnc(-n2ncc(C(=O)NCc3cccnc3)c2C)n1	none (no result: IL1B secr inh, DRD3 antagonist, DRD3 agonist, ClpP mod)
c1ccc(-c2ncc(-c3ccn[nH]3)s2)cc1	IL1B secr inh inconclusive, TDP1 cell noCPT inconclusive (no result: ClpP mod)
CCOC(=O)n1c(=O)n(C)c2ccc(Br)cc21	TDP1 cell noCPT inconclusive (no result: ClpP mod)
CCCC(=O)Oc1ccc(C2NC(=O)c3ccccc3O2)cc1 (configuration not stated)	DRD3 antagonist inconclusive
CN(CC(=O)Nc1ccccc1Cl)C(=O)c1cccc(S(=O)(=O)N2CCN(c3ccccc3)CC2)c1	DT40 TDP1 CPT inconclusive, TDP1 cell noCPT inconclusive
Cc1coc2c1c(C)cc1oc(=O)cc(C)c12	none (no result: IL1B secr inh, DRD3 antagonist)
COc1ccc(-c2[nH]ncc2C(=O)NCc2cccc(Cl)c2)cc1	TDP1 cell noCPT inconclusive (no result: IL1B secr inh, DRD3 antagonist)
CN1CCN(C2=Nc3ccccc3Sc3ccc(Cl)cc32)CC1	DT40 TDP1 CPT inconclusive, TDP1 cell noCPT 10.6µM (no result: IL1B secr inh, DRD3 antagonist, ClpP mod)
COc1ccc([N+](=O)[O-])cc1NC(=O)C(C)Sc1nc(C)c(C)c(C)n1 (configuration not stated)	DT40 TDP1 CPT inconclusive, TDP1 cell noCPT 23µM, ClpP mod 28µM
COc1cccc(CN2CCC(n3cc(C(=O)NC4CCCC4)nn3)CC2)c1O	none (no result: IL1B secr inh, DRD3 antagonist, DRD3 agonist, ClpP mod)
COc1ccc(NC2=C(c3ccc(OC)cc3)C(=O)c3ccccc32)cc1	DT40 TDP1 CPT 3.7µM, TDP1 cell noCPT inconclusive
O=C(C[C@H]1C=C[C@@H](NC(=O)c2ccncc2)[C@@H](CO)O1)NCC1CC1	none
Cc1cccc(Nc2nnc(SCC(=O)c3c(N)n(C4CC4)c(=O)[nH]c3=O)s2)c1	TDP1 cell noCPT inconclusive
O=C(Cc1ccc2c(c1)OCCO2)Nc1cc(Cl)ccc1N1CCOCC1	DT40 TDP1 CPT 16µM, TDP1 cell noCPT inconclusive (no result: ClpP mod)
O=C(CO)N/N=C/c1c2ccccc2cc2ccccc12	none (no result: ClpP mod)
O=C(NCc1ccccc1)C(c1ccccc1)n1c(=O)c(-c2ccco2)nc2ccccc21 (configuration not stated)	DT40 TDP1 CPT inconclusive, TDP1 cell noCPT 21µM
O=C(COC(=O)c1cc([N+](=O)[O-])ccc1NCCO)Nc1cccc(S(=O)(=O)N2CCCC2)c1	DT40 TDP1 CPT 29µM, TDP1 cell noCPT 13µM (no result: ClpP mod)
O=C(C[C@H]1C(=O)N(CCc2ccccc2)C[C@@H]1Cc1ccccc1)Nc1ccccc1	DT40 TDP1 CPT 16µM, TDP1 cell noCPT 16µM
